Measured values published in PubChem BioAssay (NCI).
This is part of a sample that, as a whole, favours compounds with a hit. Of some 83,000 tested, about 20% had one in any assay.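 Negative percent growth values reflect cell death: -40 means 40% of the cells present at the start died, and -100 means all died.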 A number with no mark means an inactive call. Active and inactive are the calls of the source. The calls were made as follows: active = growth percent below 10; inactive = the rest.

What follows are molecules tested on HL-60(TB) leukemia (assay: NCI-60 one-dose screen, 48 h (100 = growth as untreated, 0 = no growth, -100 = all killed)). Details: 10 µM unless noted.
O=C(N=Nc1c(O)[nH]c2ccc(Cl)cc12)c1ccc2nc(-c3ccccc3)[nH]c2c1 was tested, and the growth was 72.5%. With CCC(=O)c1c2c(c3ccc4c5ccccc5ccc4n13)C(=O)c1ccccc1C2=O the growth was 90.1%. COc1cc(CNC(=O)[C@]23CCC(C)(C)CC2C2=CCC4[C@@]5(C)CCC(OC(C)=O)C(C)(C)C5CC[C@@]4(C)[C@]2(C)CC3)ccc1OCc1cn(-c2ccc(Cl)cc2Cl)nn1 (stereo partly specified) showed a growth of 105%. Molecule COc1ccc(-c2ccnc(SCc3cc4ccccc4[nH]c3=O)n2)cc1OC has a growth of 87%. In the case of O=C(c1ccc(Cl)cc1)C1[C@H](c2ccccc2Br)[C@@H](c2ccccc2)NC12C(=O)Nc1ccccc12 (stereo partly specified), the growth is reported as -2.22% (active). Cc1ccc(/C=C/C(=O)c2ccc(NC(=O)CSc3nnc(-c4c[nH]c5ccccc45)n3-c3ccccc3)cc2)c(C)c1 gave a growth of 79.6%. In the case of COc1cc2cc(C(=O)N3C[C@@H](CCl)c4c3cc(OC(=O)N(CCC(=O)N3CCN(C)CC3)[C@H]3CCSSC3)c3ccccc43)[nH]c2c(OC)c1OC, the growth is reported as -34.5% (active). C=C1CCC2C3(C)COC(c4ccccc4)OC3CCC2(C)C1CC(Sc1ccccc1)C1=CCOC1=O (stereo unspecified) was tested, and the growth was -33% (active). Molecule Cn1cc(/C=N/Nc2cccc(Cl)n2)c2ccccc21 has a growth of 56.6%. C=C1CC[C@@H]2[C@]3(C)COC(c4cn[nH]c4-c4ccc(F)cc4)O[C@@H]3CC[C@@]2(C)[C@@H]1C/C=C1/C(=O)OCC1O (stereo partly specified) was tested, and the growth was -21.7% (active). In the case of O=C(NC(=S)N1CCN(c2ncnc3c2cnn3-c2ccccc2)CC1)c1ccc(Cl)cc1, the growth is reported as 95.5%.
